{"source": "PubChem BioAssay AID1625", "about": "(Sanford-Burnham Center for Chemical Genomics, 2009)", "note": "The campaign covered roughly 190,000 compounds. About 570 (0.3%) were called active.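 How the source made its calls: active means z-score above 3 at 5 µM with at least 500 cells counted in the well; inconclusive means wells under 500 cells, flagged as cytotoxic or low count; inactive means the rest.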 The sample as a whole holds a higher share of actives than the screen did."}
{"assay": "insulin promoter activators in MIN6 cells, imaging, high-content screening, mouse beta cells (AID 1625);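 on cell count: total cells summed across four imaged fields per well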", "conditions": "MIN6 insulin promoter-GFP reporter, at 5 µM; cell count: measured here: cytotoxicity, nuclei count; z-score: stronger effect = higher value", "units": {"cell count": "cells"}}
{"smiles": "NS(=O)(=O)c1cccc(NC(=O)CSc2nc3ccccc3n2-c2ccccc2)c1", "cell count": 1570, "z-score": "-0.28 (inactive)"}
{"smiles": "O=C(Nc1nnc(Cc2ccccc2)s1)c1cnccn1", "cell count": 1430, "z-score": "0.26 (inactive)"}
{"smiles": "O=C(O)C#Cc1cccc2ccccc12", "cell count": 952, "z-score": "-0.45 (inactive)"}
{"smiles": "C1=C(N2CCOCC2)/C(=C/c2nc3ccccc3[nH]2)CC1", "cell count": 905, "z-score": "3.43 (active)"}
{"smiles": "O=C(NCCc1ccccn1)c1cccnc1Oc1ccc(Cl)cc1", "cell count": 1560, "z-score": "-0.11 (inactive)"}
{"smiles": "CCCn1nc2cc(C(=O)NCc3ccccc3)ccc2c1OCC", "cell count": 1430, "z-score": "4.73 (active)"}
{"smiles": "Oc1ccc(/C=N/Nc2nc(-c3ccccc3F)nc3ccccc23)c(O)c1", "cell count": 1070, "z-score": "3.69 (active)"}
{"smiles": "CCOc1ccc(-n2cnc3c(=O)[nH]c(N)nc32)cc1", "cell count": 1510, "z-score": "-0.16 (inactive)"}
{"smiles": "COC(=O)c1scc(S(=O)(=O)C(C)(C)C)c1-n1cccc1", "cell count": 1430, "z-score": "0.89 (inactive)"}
{"smiles": "COc1ccc(-c2nc(CCNC(=O)c3ccc(Br)o3)cs2)cc1", "cell count": 1790, "z-score": "-0.21 (inactive)"}
{"smiles": "Cc1nc(COc2cccc(Cl)c2)sc1C(=O)/C=C/N(C)C", "cell count": 1040, "z-score": "0.55 (inactive)"}
{"smiles": "O=C(CSc1nc2ccccc2s1)Nc1ccc(C(=O)O)cc1", "cell count": 1290, "z-score": "0.75 (inactive)"}
{"smiles": "CC(=O)Nc1ccc(CC#N)cc1", "cell count": 1210, "z-score": "-0.63 (inactive)"}
{"smiles": "COc1ccc(C(=O)C2CCCN(C(=O)c3cc4nc(C)cc(C)n4n3)C2)cc1F", "note": "(stereo not given)", "cell count": 1470, "z-score": "-0.02 (inactive)"}
{"smiles": "O=S(=O)(NCCc1csc(-c2ccccc2)n1)c1cccnc1", "cell count": 1020, "z-score": "0.1 (inactive)"}
{"smiles": "O=c1c(-c2ccc(Cl)cc2)[n+]([O-])c2ccccc2n1OCc1nc2ccccc2[nH]1", "cell count": 1200, "z-score": "-1.15 (inactive)"}
{"smiles": "CC(C)(C)c1ccc(CCC2OCC(CN3CCOCC3)O2)cc1", "note": "(stereo not given)", "cell count": 1070, "z-score": "-0.91 (inactive)"}
{"smiles": "Cc1cc(C(=O)N/N=C/c2ccc(N3CCOCC3)cc2)c(C)o1", "cell count": 987, "z-score": "0.32 (inactive)"}
{"smiles": "CCc1nnc(NC(=O)Cc2cccs2)s1", "cell count": 1560, "z-score": "0.7 (inactive)"}
{"smiles": "C/C(=N\\Nc1cccc(C(=O)O)c1)c1ccc2c(c1)Nc1ccccc1S2", "cell count": 1020, "z-score": "-0.12 (inactive)"}
{"smiles": "c1ccc(Nc2nc(N3CCOCC3)c3ccccc3n2)cc1", "cell count": 637, "z-score": "-1.26 (inactive)"}
{"smiles": "N#CCCCn1c(O)c(N=NC(=O)C(O)c2ccccc2)c2ccccc21", "note": "(stereo not given)", "cell count": 1150, "z-score": "0.15 (inactive)"}
{"smiles": "CC1(C)CC(=O)C(C=NCCC2=CCCCC2)=C(O)C1", "cell count": 1030, "z-score": "0.42 (inactive)"}
{"smiles": "CCOC(=O)C1CCN(C(=O)Nc2cccc(OC)c2)CC1", "cell count": 1010, "z-score": "-0.44 (inactive)"}
{"smiles": "Cc1[nH]n(-c2ccc([N+](=O)[O-])cc2)c(=O)c1C=NCCN1CCN(C(=O)c2ccccc2F)CC1", "cell count": 1450, "z-score": "4.48 (active)"}
{"smiles": "Clc1ccc2nc(-c3ccccc3)nc(C(Cl)Cl)c2c1", "cell count": 892, "z-score": "-0.12 (inactive)"}
{"smiles": "Cc1cc2nc3c(=O)n(Cc4ccccc4)c(=O)[nH]c3nc2cc1N", "cell count": 1490, "z-score": "12.1 (active)"}
{"smiles": "CN1CCNC(=O)C1CC(=O)NCCC1=CCCCC1", "note": "(stereo not given)", "cell count": 1390, "z-score": "3.77 (active)"}
{"smiles": "Cc1cc(C)nc(N2CCC(C(=O)Nc3ccc4c(c3)OCCO4)CC2)n1", "cell count": 1130, "z-score": "3.37 (active)"}
{"smiles": "Cc1cccc(-n2c(C)cc(/C=N/NC(N)=S)c2C)c1", "cell count": 1370, "z-score": "0.39 (inactive)"}
{"smiles": "Cc1ccc(NC(=S)N2CCCC(c3ccccc3)=N2)cc1", "cell count": 1540, "z-score": "-0.41 (inactive)"}
{"smiles": "CN1CCN(C(=O)/C(=C\\c2ccc3c(c2)OCO3)NC(=O)c2cccs2)CC1", "cell count": 1300, "z-score": "0.04 (inactive)"}
{"smiles": "O=C(NN1C(=O)C2C(C1=O)C1C=CC2C12CC2)c1ccccc1Cl", "note": "(stereo not given)", "cell count": 1130, "z-score": "-0.03 (inactive)"}
{"smiles": "O=C(COC(=O)C1CCCCC1)Nc1ccc([N+](=O)[O-])cc1", "cell count": 1220, "z-score": "-0.06 (inactive)"}
{"smiles": "O=C(Nc1nnc(SCc2c(Cl)cccc2Cl)s1)c1cccc([N+](=O)[O-])c1", "cell count": 1070, "z-score": "0.41 (inactive)"}
{"smiles": "Cc1oc(-c2ccccc2F)nc1CS(=O)(=O)CC(=O)NCCCN(C)C1CCCCC1", "cell count": 1560, "z-score": "0.14 (inactive)"}
{"smiles": "N/C(=N/O)c1cccn1Cc1ccccc1[N+](=O)[O-]", "cell count": 1470, "z-score": "0.02 (inactive)"}
{"smiles": "CCc1ccc(NC(=O)N[C@H](C(=O)O)C(C)CC)cc1", "note": "(stereo not given in full)", "cell count": 978, "z-score": "0.03 (inactive)"}
{"smiles": "Cc1ccc(C(=O)NC(=S)Nc2ccc(N3CCOCC3)cc2)cc1", "cell count": 1440, "z-score": "-0.06 (inactive)"}
{"smiles": "Cc1ccc(Oc2nc(-c3ccccn3)nc3ccccc23)cc1", "cell count": 1010, "z-score": "-0.89 (inactive)"}
{"smiles": "O=C(CCN1C(=O)/C(=C/c2cccs2)SC1=S)NNC(=O)c1cccc(O)c1", "cell count": 1100, "z-score": "3.43 (active)"}
{"smiles": "COc1ccccc1CNC(=O)CCn1c(=O)sc2ccccc21", "cell count": 1300, "z-score": "-0.13 (inactive)"}
{"smiles": "COc1ccc(F)cc1S(=O)(=O)N1CCCCC1", "cell count": 1090, "z-score": "0.19 (inactive)"}
{"smiles": "CCOC(=O)C1=C(N)N2C(=O)C(C)SC2=C(C(=O)OCC)C1c1cc(OC)c(OC)c(OC)c1", "note": "(stereo not given)", "cell count": 1120, "z-score": "-0.67 (inactive)"}
{"smiles": "Cc1occc1C(=O)N1CCCc2ccccc21", "cell count": 1220, "z-score": "0.1 (inactive)"}
{"smiles": "CC(C)N1CCC(NC(=O)Nc2ccccc2)CC1", "cell count": 1410, "z-score": "-0.24 (inactive)"}
{"smiles": "O=C(CCn1nnc2ccccc2c1=O)N[C@@H](Cc1c[nH]c2ccccc12)C(=O)O", "cell count": 1030, "z-score": "0.15 (inactive)"}
{"smiles": "COc1ccc(-c2[nH]ncc2CN(Cc2nccn2C)C(C)C)cc1F", "cell count": 1490, "z-score": "-1.07 (inactive)"}
{"smiles": "COC(=O)c1cc(C)sc1NC(=O)CC1Nc2ccccc2NC1=O", "note": "(stereo not given)", "cell count": 1110, "z-score": "2.17 (inactive)"}
{"smiles": "COc1ccc([N+](=O)[O-])cc1N(CC(O)CN(CC(C)C)CC(C)C)S(=O)(=O)c1ccc(C)cc1", "note": "(stereo not given)", "cell count": 984, "z-score": "0.3 (inactive)"}
{"smiles": "CCOc1ccc(NC(=S)N2CCC(N(C)CC3CCCO3)CC2)cc1", "note": "(stereo not given)", "cell count": 1410, "z-score": "3.59 (active)"}
{"smiles": "[O-][N+]12CCCCC1CCCC2CO", "note": "(stereo not given)", "cell count": 977, "z-score": "0.05 (inactive)"}
{"smiles": "COc1ccc(N2C(=O)C(Cc3ccccc3)NC2=S)cc1", "note": "(stereo not given)", "cell count": 1180, "z-score": "0.5 (inactive)"}
{"smiles": "Cc1cccc(N(C)C(=O)c2cc3c(=O)[nH]c4ccc(C)cc4c3s2)c1", "cell count": 642, "z-score": "-0.64 (inactive)"}
{"smiles": "Cc1ccc(-n2c(Cc3cccs3)nnc2SCC(=O)OC(C)C)cc1", "cell count": 993, "z-score": "3.05 (active)"}
{"smiles": "COc1ccc(OC)c(-c2c(=O)n(OCc3ccccc3Br)c3ccccc3[n+]2[O-])c1", "cell count": 1330, "z-score": "-0.44 (inactive)"}
{"smiles": "Cc1ccc(-c2nnn(CC(=O)N(CCO)C(C(=O)NC(C)(C)C)c3ccncc3)n2)cc1", "note": "(stereo not given)", "cell count": 1330, "z-score": "-0.54 (inactive)"}
{"smiles": "COc1cc(/C=N/Nc2nc3ccccc3s2)ccc1O", "cell count": 924, "z-score": "-0.19 (inactive)"}
{"smiles": "Fc1ccc(/C=N/Nc2nc(-c3cccnc3)nc3ccccc23)cc1", "cell count": 1030, "z-score": "-0.09 (inactive)"}
{"smiles": "O=C(Nc1ccc2c(c1)OCCO2)C1CCCN(c2ncccn2)C1", "note": "(stereo not given)", "cell count": 1560, "z-score": "-0.18 (inactive)"}
{"smiles": "CCn1c2ccccc2c2cc(NC(=O)Nc3ccc([N+](=O)[O-])cc3C)ccc21", "cell count": 1070, "z-score": "-0.69 (inactive)"}
{"smiles": "COc1ccc(OC)c(-c2csc(NC(=O)C3=NNC(=O)CC3)n2)c1", "cell count": 1110, "z-score": "1.47 (inactive)"}
{"smiles": "O=C(COC(=O)/C=C/c1ccc2c(c1)OCO2)NC1CCS(=O)(=O)C1", "note": "(stereo not given)", "cell count": 933, "z-score": "-0.06 (inactive)"}
{"smiles": "Cc1cccc(C(=O)Nc2ccccc2C(=O)NCc2cccnc2)c1", "cell count": 1550, "z-score": "0.35 (inactive)"}
{"smiles": "O=C(Nc1ccccc1)O/N=C1/CCCc2occc21", "cell count": 985, "z-score": "-0.24 (inactive)"}
{"smiles": "Cc1ccccc1Cn1c2ccccc2c2cnn(CC(=O)NCc3ccco3)c(=O)c21", "cell count": 1130, "z-score": "-0.15 (inactive)"}
{"smiles": "Cn1ccc(NC(=O)Nc2ccc(Cl)cc2)n1", "cell count": 1320, "z-score": "0.16 (inactive)"}
{"smiles": "Cc1nn(-c2ccccc2)c(C)c1NC(=O)CCl", "cell count": 1030, "z-score": "3.88 (active)"}
{"smiles": "COc1ccccc1N1CCN(C(=O)CSc2ncnc3c2cnn3-c2ccc(C)c(C)c2)CC1", "cell count": 959, "z-score": "-0.23 (inactive)"}
{"smiles": "CCOC(=O)c1ccc(S(=O)(=O)N(CCO)Cc2cc3cc(OC)c(OC)cc3[nH]c2=O)cc1", "cell count": 1080, "z-score": "-0.14 (inactive)"}
{"smiles": "CCOC(=O)CSc1nc2c(sc(=S)n2CCc2ccccc2)c(=O)n1Cc1ccco1", "cell count": 1440, "z-score": "-0.59 (inactive)"}
{"smiles": "CN(CC(=O)Nc1ccc(F)cc1)CC(=O)Nc1ccc(Cl)c(S(=O)(=O)N2CCOCC2)c1", "cell count": 1070, "z-score": "-0.46 (inactive)"}
{"smiles": "COc1cc2c(C(=O)N3CCN(C)CC3)c(CSc3ccccc3)n(C)c2cc1Br", "cell count": 1290, "z-score": "-0.8 (inactive)"}
{"smiles": "O=C(CCCN1C(=O)/C(=C\\c2ccccc2)SC1=S)Nc1ccccc1O", "cell count": 1110, "z-score": "-1.05 (inactive)"}
{"smiles": "Cc1cc(/C=N/n2cnnc2)c(C)n1-c1cccc(C(=O)O)c1", "cell count": 1240, "z-score": "4.18 (active)"}
{"smiles": "Cc1nc(Cl)c(C#N)c2c1CCCC2", "cell count": 1110, "z-score": "0.33 (inactive)"}
{"smiles": "S=c1[nH]nc(-c2cccs2)n1/N=C/c1cn(-c2ccccc2)nc1-c1ccc(Cl)cc1", "cell count": 941, "z-score": "-0.14 (inactive)"}
{"smiles": "O=C(O)C(c1ccccc1)C1(O)CCCCC1", "note": "(stereo not given)", "cell count": 1390, "z-score": "0.43 (inactive)"}
{"smiles": "CCC(C)N(C)C1CCN(C(=S)Nc2ccc(OC)cc2)CC1", "note": "(stereo not given)", "cell count": 1120, "z-score": "0.62 (inactive)"}
{"smiles": "O=C1CC(c2ccccc2)CC(O)=C1C=NCCN1CCOCC1", "note": "(stereo not given)", "cell count": 1300, "z-score": "-0.21 (inactive)"}
{"smiles": "O=C(Cc1ccccc1)N1N=C(c2ccncc2)CC1(O)C(F)(F)F", "note": "(stereo not given)", "cell count": 1110, "z-score": "-0.48 (inactive)"}
{"smiles": "Cc1cc2c(c(=O)n1Cc1ccco1)C(c1ccccc1)C(C#N)=C(N)O2", "note": "(stereo not given)", "cell count": 961, "z-score": "-0.43 (inactive)"}
{"smiles": "N#C/C(=C/c1ccc(-c2ccccc2[N+](=O)[O-])o1)C(=O)NCCN1CCCCC1", "cell count": 1040, "z-score": "0.44 (inactive)"}
{"smiles": "O=C1CCCC(O)=C1C=NCCc1ccccc1", "cell count": 1000, "z-score": "3.02 (active)"}
{"smiles": "CCCCSc1nnc2c(n1)OC=Nc1ccccc1-2", "cell count": 1140, "z-score": "-0.42 (inactive)"}
